Assay results from PubChem BioAssay (Tox21).
Results filed as inconclusive are left out. Calls of active or inactive are those of the source. Unless noted, calls follow the shape of the dose curve; as a rule, active = well fitted curve in the direction sought with a large enough effect in the repeat runs; inconclusive = weak or mixed curves; inactive = no such curve, though single readings can be large; an effect the other way counts as inactive or inconclusive.

Tests used:
[1] = qHTS RealTime-Glo MT Cell Viability Assay in HEK293 cells - 0 hour (AID 1224880); also: top concentration of the series differs between compounds; nearly all actives have a fitted effect of over 45% in size
How it was run: (§1)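 Measured as luminescence from the same continuously cultured HEK293 wells at successive time points (0, 8, 16, 24, 32, 40 h) after compound addition. Reagent present from seeding; dosing at 5 h; incubation 37 C.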

[2] = A CellTox Green Cytotoxicity Assay to monitor cytotoxicity in HEK293 cells - 32 hour (AID 1224881); also: nearly all actives have a fitted effect of over 40% in size
How it was run: (§2)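 Homogeneous no-lysis format: HEK293 cell suspension mixed with CellTox Green reagent, seeded, incubated 5 h at 37 C/5% CO2, then dosed by pintool with compound in DMSO.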

[3] = A CellTox Green Cytotoxicity Assay to monitor cytotoxicity in HepG2 cells - 0 hour (AID 1224882); also: nearly all actives have a fitted effect of over 35% in size
How it was run: (§3)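 Fluorescent DNA-binding dye, 600 HepG2 cells/well, 5 h preincubation then compound in DMSO; same plates read at 0–40 h, 37 C.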

[4] = A CellTox Green Cytotoxicity Assay to monitor cytotoxicity in HepG2 cells - 32 hour (AID 1224883); also: nearly all actives have a fitted effect of over 50% in size
How it was run: as §3

[5] = A CellTox Green Cytotoxicity Assay to monitor cytotoxicity in HEK293 cells - 8 hour (AID 1224884); also: nearly all actives have a fitted effect of over 35% in size
How it was run: as §2

[6] = qHTS RealTime-Glo MT Cell Viability Assay in HepG2 cells - 16 hour (AID 1224885); also: nearly all actives have a fitted effect of over 50% in size
How it was run: (§4)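 Real-time, nonlytic viability: 600 HepG2 cells/well mixed with NanoLuc enzyme plus prosubstrate; 5 h settle, compound (DMSO) added by pintool; luminescence monitored over 40 h at 37 C.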

[7] = qHTS RealTime-Glo MT Cell Viability Assay in HEK293 cells - 24 hour (AID 1224886); also: top concentration of the series differs between compounds; nearly all actives have a fitted effect of over 50% in size
How it was run: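 Cells + reagent dispensed (600 cells/well, HEK293) → 5 h at 37 C/5% CO2 → 23 nL compound in DMSO pinned → 40 h at 37 C → luminescence read at 0, 8, 16, 24, 32, 40 h.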

[8] = qHTS RealTime-Glo MT Cell Viability Assay in HEK293 cells - 8 hour (AID 1224887); also: top concentration of the series differs between compounds; nearly all actives have a fitted effect of over 50% in size
How it was run: as §1

[9] = A CellTox Green Cytotoxicity Assay to monitor cytotoxicity in HEK293 cells - 16 hour (AID 1224888); also: nearly all actives have a fitted effect of over 35% in size
How it was run: as §2

[10] = qHTS RealTime-Glo MT Cell Viability Assay in HepG2 cells - 0 hour (AID 1224889); also: nearly all actives have a fitted effect of over 50% in size
How it was run: as §4

[11] = qHTS assay to identify small molecule antagonists of the estrogen receptor alpha (ER-alpha) signaling pathway using the BG1 cell line in the presence of 0.1 nM 17-beta-estradiol - cell viability counter screen (AID 1259241); also: nearly all actives have a fitted effect of over 40% in size
How it was run: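 CellTiter-Fluor read (30 min, 37C) on ER-alpha/ERE-luc VM7Luc4E2 cells; 22 hr compound treatment; agonist 0.1 nM E2 final; same-well multiplex.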

[12] = qHTS assay to identify small molecule antagonists of the androgen receptor (AR) signaling pathway using the MDA cell line in the presence of 0.5 nM R1881 - cell viability counter screen (AID 1259242); also: nearly all actives have a fitted effect of over 45% in size
How it was run: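 Human breast carcinoma MDA-kb2 cells, cultured without CO2, receive compounds alongside 0.5 nM (final) R1881 agonist. After 16 hr at 37C, viability is taken as live-cell protease signal.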

[13] = molecular target: Androgen receptor (Homo sapiens) (UniProt P10275); experiment: qHTS assay to identify small molecule antagonists of the androgen receptor (AR) signaling pathway using the MDA cell line in the presence of 0.5 nM R1881 (AID 1259243); also: nearly all actives have a fitted effect of over 50% in size
How it was run: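 Cells: MDA-kb2 (MMTV-luc). Stimulus: 0.5 nM R1881. Time: 16 hr, 37C, no CO2. Detection: ONE-Glo luminescence after 30 min at RT.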

[14] = molecular target: Estrogen receptor (Homo sapiens) (UniProt P03372); experiment: qHTS assay to identify small molecule antagonists of the estrogen receptor alpha (ER-alpha) signaling pathway using the BG1 cell line in the presence of 0.1 nM 17-beta-estradiol (AID 1259244); also: nearly all actives have a fitted effect of over 50% in size
How it was run: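 Seeding of stripped-serum-adapted VM7Luc4E2 cells, 24 h attachment, compound transfer, then 0.1 nM final 17beta-estradiol; after 22 h incubation, ONE-Glo reagent and luminescence reading.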

[15] = qHTS assay to identify small molecule HDAC inhibitors (AID 1259364);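 also: wild-type HCT-116 cells with endogenous class I/II HDAC activity; top concentration of the series differs between compounds; nearly all actives have a fitted effect of over 45% in size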
How it was run: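 After a 2 hr compound incubation (37C, 5% CO2), HCT-116 cells seeded at 1,500/well the day before received HDAC-Glo reagent; signal read as luminescence after 30 min at room temperature.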

[16] = qHTS assay to identify small molecule HDAC inhibitors - cell viability counter screen (AID 1259365)
How it was run: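 To flag cytotoxic hits, 1,500 wild-type HCT-116 cells per well, plated the day before, receive test compounds for 2hr at 37 C before CellTiter-Glo reagent and a luminescence read.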

[17] = qHTS assay to identify small molecule agonists of the sonic hedgehog signaling (Shh) pathway - cell viability counter screen (AID 1259366); also: nearly all actives have a fitted effect of over 50% in size; also: potency is read from the fitted curve at half-maximal effect
How it was run: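 Fluorescence from CellTiter-Fluor reports live cells in this counter screen. NIH/3T3-derived Gli1-Luc reporter cells receive test compounds for 24hr at 37C; reagent goes in at 23hr.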

[18] = qHTS assay to identify small molecule antagonists of the sonic hedgehog signaling (Shh) pathway - cell viability counter screen (AID 1259367); also: nearly all actives have a fitted effect of over 55% in size; also: potency is read from the fitted curve at half-maximal effect
How it was run: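 Fluorescence read-out (CellTiter-Fluor, 1 hr at 37C) taken after 23 hr compound treatment of 3T3 Gli1-Luc cells stimulated with conditioned medium. Cells were seeded at 2,000 per well and pre-incubated 4 hr.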

[19] = A CellTox Green Cytotoxicity Assay to monitor cytotoxicity in HepG2 cells - 8 hour (AID 1224890); also: nearly all actives have a fitted effect of over 45% in size
How it was run: as §3

[20] = qHTS assay to identify small molecule phospholipidosis (PLD) inducers (AID 1259344; active = well fitted curve in the direction sought with a large enough effect; an effect the other way counts as inactive or inconclusive)
How it was run: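 Read-out is LipidTOX Red fluorescence (ex 595/em 615) imaged in HepG2 cells after 24 h compound exposure at 37 C, with Hoechst nuclear counterstain (ex 352/em 461) allowing per-cell normalisation.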

Measured: Potency

Sequence of Androgen receptor (Homo sapiens) (P10275 whole entry, looked up): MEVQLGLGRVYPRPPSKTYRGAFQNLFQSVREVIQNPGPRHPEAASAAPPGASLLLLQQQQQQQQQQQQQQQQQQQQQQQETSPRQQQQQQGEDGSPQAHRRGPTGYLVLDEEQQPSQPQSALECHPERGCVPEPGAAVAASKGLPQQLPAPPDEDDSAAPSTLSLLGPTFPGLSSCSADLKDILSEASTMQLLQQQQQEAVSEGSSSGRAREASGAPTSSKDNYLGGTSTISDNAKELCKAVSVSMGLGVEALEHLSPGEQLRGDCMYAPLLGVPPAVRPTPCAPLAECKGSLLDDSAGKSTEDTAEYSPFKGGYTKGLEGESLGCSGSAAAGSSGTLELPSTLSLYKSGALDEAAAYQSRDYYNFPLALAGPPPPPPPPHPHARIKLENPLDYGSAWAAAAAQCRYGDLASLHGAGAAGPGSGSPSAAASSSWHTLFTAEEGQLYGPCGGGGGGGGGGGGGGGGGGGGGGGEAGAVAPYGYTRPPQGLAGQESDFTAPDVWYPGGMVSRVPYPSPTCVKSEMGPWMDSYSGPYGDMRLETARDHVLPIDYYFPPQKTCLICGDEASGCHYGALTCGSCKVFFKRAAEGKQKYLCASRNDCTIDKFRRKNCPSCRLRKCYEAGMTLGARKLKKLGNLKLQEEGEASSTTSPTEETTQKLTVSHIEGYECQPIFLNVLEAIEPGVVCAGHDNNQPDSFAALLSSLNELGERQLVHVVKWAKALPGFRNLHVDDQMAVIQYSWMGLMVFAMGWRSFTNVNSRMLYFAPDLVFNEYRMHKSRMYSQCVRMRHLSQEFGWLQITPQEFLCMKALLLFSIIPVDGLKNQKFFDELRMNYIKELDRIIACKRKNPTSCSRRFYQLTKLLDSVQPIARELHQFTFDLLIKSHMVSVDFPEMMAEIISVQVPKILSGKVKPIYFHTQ
Sequence of Estrogen receptor (Homo sapiens) (P03372 whole entry, looked up): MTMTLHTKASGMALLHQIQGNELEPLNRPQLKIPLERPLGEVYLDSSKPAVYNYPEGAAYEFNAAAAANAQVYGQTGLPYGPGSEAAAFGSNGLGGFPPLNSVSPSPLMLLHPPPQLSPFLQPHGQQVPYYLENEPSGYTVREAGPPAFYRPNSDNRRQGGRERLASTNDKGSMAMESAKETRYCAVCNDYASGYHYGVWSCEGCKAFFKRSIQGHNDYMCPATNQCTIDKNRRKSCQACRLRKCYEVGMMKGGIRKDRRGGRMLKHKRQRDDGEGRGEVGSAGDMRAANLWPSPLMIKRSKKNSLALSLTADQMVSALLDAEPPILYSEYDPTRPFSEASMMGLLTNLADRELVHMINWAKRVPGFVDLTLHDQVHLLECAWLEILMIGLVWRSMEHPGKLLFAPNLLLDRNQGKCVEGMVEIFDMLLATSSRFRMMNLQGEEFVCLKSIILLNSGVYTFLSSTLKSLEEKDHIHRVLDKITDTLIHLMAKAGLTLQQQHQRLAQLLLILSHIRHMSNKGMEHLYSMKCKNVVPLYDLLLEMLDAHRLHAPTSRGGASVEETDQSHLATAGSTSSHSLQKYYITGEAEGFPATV

CCCCCCCCCCOC(=O)c1ccccc1C(=O)OCCCCCCCCCC
not listed: [18] | [19] | [20]
inactive: all other assays above

Cc1ccc2ccccc2c1
not listed: [19] | [20]
inactive: all other assays above

O=NN1CCCCCC1
not listed: [14] | [19] | [20]
inactive: all other assays above

c1ccc(C2CC2)c(OCC2=NCCN2)c1
not listed: [11] | [12] | [13]
inactive: all other assays above

CCN(C)N=O
not listed: [11] | [13] | [20]
inactive: all other assays above

CCc1ccc(C(=O)NN(C(=O)c2cc(C)cc(C)c2)C(C)(C)C)cc1
active: [17] 2170 nM | [18] 2430 nM
not listed: [11] | [13] | [14] | [20]
inactive: all other assays above
